Compound activity (PubChem BioAssay)
DT40 TDP1 no CPT: qHTS for Inhibitors of human tyrosyl-DNA phosphodiesterase 1 (TDP1): qHTS in cells in absence of CPT. DT40 Tdp1-/- hTDP1 cells, no CPT, ATP luminescence, 48 h. Potency, µM (doses to about 46.2 µM), for inactives: at the highest dose activity change, negative = growth inhibition, hits mostly inhibitors. 420,000 tested, 15% active. AID 686978, 2013; note: potency is the fitted concentration of half-maximal effect; nearly all actives have a fitted effect of over 55% in size
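A cellular qHTS used chicken DT40 cells lacking endogenous Tdp1 but carrying stably transfected human TDP1. Compounds were applied without camptothecin, and cell growth kinetics were judged by ATP-dependent luminescence after ≥48 hr.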
HT1080 IDH1KD tx: toxicity to HT-1080 IDH1 knockdown cells (counter line). HT-1080 IDH1 knockdown viability, ATP luminescence, 48 h. Potency, µM (doses to about 46.1 µM), for inactives: top-dose activity, negative = toxicity, actives largely listed as cytotoxic. 360,000 tested, 2% active. AID 686971;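 note: potency is the fitted concentration of half-maximal effect; 0% = DMSO wells and -100% = cell-free medium wells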
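After a 2 h attachment period, IDH1KD HT-1080 cells took pin-transferred compound for 48 h at 37 °C; ATP-based luminescence after 10 min room-temperature reagent incubation reported viability.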
TDP1 cell CPT: growth inhibition of DT40 Tdp1-/-;hTDP1 cells with camptothecin (screen for TDP1 inhibitors); chicken DT40 Tdp1-/-;hTDP1 cells + 20 nM CPT, ATP luminescence, 48 h; Potency, µM (highest dose often 46.2 µM), for the others: at the highest dose activity change, negative = growth inhibition, actives largely listed as inhibitors; 420,000 tested, 12% active; AID 686979; note: potency is the fitted concentration of half-maximal effect; nearly all actives have a fitted effect of over 55% in size
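Cell growth measured by CellTiter-Glo luminescence after a minimum 48 h, 37 C compound exposure with 20 nM CPT in Tdp1-knockout DT40 cells stably expressing hTDP1, seeded 400/well; qHTS titration format.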
IL1B secr inh: inhibitors of inflammasome signaling (IL-1 beta secretion) | activity change, % at 57.5 µM | AID 743279 | 360,000 tested, 4.7% active | THP-1 LPS/ATP IL-1B secretion, AlphaLISA, 16 h; stronger effect = lower value; in the data active = activity change below about -50%; inconclusive = mostly about -30% to -49%
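THP-1 cells pretreated 1 hr with compounds (up to 57.5 uM final), then stimulated with LPS (250 ng/mL final) plus ATP (1.25 mM final); secreted IL-1B measured by AlphaLISA after 16 hr, decreased signal indicating inhibition.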
HT1080NT lethal: kills 2HG-producing HT-1080-NT fibrosarcoma cells. HT-1080-NT fibrosarcoma viability, CellTiter-Glo ATP luminescence, 48 h. Potency, µM (top dose mostly 46.1 µM), inactives show at the highest dose activity, negative = less viability, usual class: cytotoxic. 360,000 tested, 1.6% active;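 note: NT is the 2HG producing partner of a matched IDH1 knockdown line; potency is the fitted concentration of half-maximal effect; 0% = DMSO-treated cells and -100% = media-only wells without cells; nearly all actives have a fitted effect of over 55% in size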
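Luminescent CellTiter-Glo readout after 48 hours of compound exposure at 37 degrees C defined viability of HT-1080-NT cells. Activity was normalized to DMSO wells and cell-free media wells; concentration-response curves were fitted and assigned curve classes.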
The depositor's hits bear a star; ? = inconclusive; nt = no result given; ! = repeats disagree; [ ] = remark or other dose. Hits are enriched below; roughly 19% of the tested compounds scored in any of these assays. Unless noted, calls come from the whole dose curve; as a rule, active = well fitted curve in the direction sought with a large enough effect; inconclusive = small, poorly fitted or top-dose-only effect, or another doubt; inactive = no such curve, though single readings can be large; an effect the other way counts as inactive or inconclusive. Unless noted, % is set by controls: 0 for no effect and ±100 for the full control effect.

SMILES | DT40 TDP1 no CPT | HT1080 IDH1KD tx | TDP1 cell CPT | IL1B secr inh | HT1080NT lethal
Cn1c(C(=O)N2CCN(Cc3ccccc3)CC2)cc2c(=O)n(C)c3ccccc3c21 | ? | -4% | 18µM* | -18 | -5%
Cn1ccnc1COc1ccc(C=O)cc1 | -5% | 2% | 6% | 17 | 9%
CC(=O)NC(CSC(CC(=O)c1ccco1)c1ccc(C)cc1)C(=O)O (stereo unspecified) | 16µM* | -18% | ? | -1 | 7%
CC(=O)N/N=C\c1ccccc1OC/C=C/c1ccccc1 | ? | 12% | 16µM* | 0 | 4%
CC(=O)CC(=O)Nc1ccccc1NC(C)=O | 1% | 0% | 6% | -8 | -1%
COc1ccc2[nH]c3c(c2c1)CCN1C(=O)C(CC(=O)NCC24CC5CC(CC(C5)C2)C4)C[C@H](C(=O)N2CCCCC2)[C@@]31C (stereo partly specified) | 18µM* | 9% | ? | -64* | 2%
COc1ccc(CNc2nc(-c3cccnc3)nn2S(C)(=O)=O)cc1 | -5% | -19% | 4% | 18 | -2%
Fc1ccc(C2CC(c3ccccc3)n3ncnc3N2)cc1 (stereo unspecified) | -2% | 0%[9.24 µM] | 0% | 9 | -1%
COC(=O)c1oc2ccc(OC)cc2c1N | -24% | -4% | -19% | -12 | 10%
CC(=O)Nc1c(C(=O)Nc2ccccc2F)oc2ccccc12 | ? | nt | -16% | nt | nt
CN(CC(=O)Nc1cccc(F)c1)C(=O)CCN1C(=O)C2CC=CCC2C1=O (stereo unspecified) | -5% | -2% | -18% | 45 | -2%
COc1cc2c(cc1OC)C(c1c(-c3c(Cl)cccc3Cl)noc1C)=NCC2 | 10µM* | ? | 23µM* | 9 | -21%
CCN(C(=O)c1cc2c(s1)-c1c(C)cccc1OC2)c1ccccc1F | 21µM* | nt | 21µM* | nt | nt
O=C(N/N=C/c1ccc(Cl)cc1)c1cc2c(s1)-c1ccccc1CC2 | 5.2µM* | ? | 3.7µM* | 15 | ?
Nc1c(C(=O)NCc2ccc3c(c2)OCO3)c2nc3ccccc3nc2n1CCCN1CCOCC1 | ? | 7%[9.24 µM] | 23µM* | -98* | ?
COc1cccc(-c2ccc3c(N)c(C(=O)NC4CC4)sc3n2)c1 | ? | -7% | ? | ? | -6%
COc1nnc(-c2ccc(C(=O)N3C[C@@H]4C[C@H](C3)c3cccc(=O)n3C4)cc2)c2ccccc12 | 19% | 14% | 15% | -7 | 12%
CCOC1(OCC)N=C(N)C2(C#N)C(c3ccc(NC(C)=O)cc3)C12C#N (stereo unspecified) | 0% | 10% | 3% | -3 | 2%
CCCCC1SC(N)=NC1=O (stereo unspecified) | -8% | 14% | 5% | -11 | 8%
O=[N+]([O-])c1cccc(CON=Cc2ccccc2O)c1 | ? | -1% | -8% | 1 | -3%
O=C(Nc1ccc(N2CCOCC2)cc1)c1csc([C@@H]2C[C@H](O)[C@@H](CO)O2)n1 | -19% | -1% | -14% | 17 | 9%
Cc1ccc(N=C2NC(=O)/C(=C\c3ccsc3)S2)c(C)c1 | ? | -8% | 16µM* | 0 | -9%
COc1ccc(C2=NOC(C(=O)NCc3ccc(F)cc3)C2)cc1 (stereo unspecified) | 2.3µM* | ? | 2.3µM* | 16 | ?
CCCNC(=O)Cn1nc(-c2ccc(C)c(C)c2)c2cnc3ccc(OC)cc3c21 | 8.2µM* | nt | 10µM* | nt | nt
COc1ccc(C(NC(C)=O)c2ccc3cccnc3c2O)cc1OC (stereo unspecified) | 6.3µM* | nt | 6.3µM* | nt | nt
SMILES | DT40 TDP1 no CPT | HT1080 IDH1KD tx | TDP1 cell CPT | IL1B secr inh | HT1080NT lethal
CC(=O)c1cccc(NC(=O)c2sc(-n3nc(C)c(Cc4ccc5c(c4)OCO5)c3C)nc2C)c1 | 15µM* | nt | 15µM* | nt | nt
O=[N+]([O-])c1cc(Cl)ccc1N1CCN(c2cccc(C(F)(F)F)c2)CC1 | 9.2µM* | 0% | ? | ? | 2%
CC1(C)C=Cc2c(cc3occ(-c4ccc5c(c4)OCO5)c(=O)c3c2O)O1 | -1% | nt | 0% | nt | nt
Cc1cccc(/C=C/c2cccs2)n1 | 0.63µM* | nt | 1.1µM* | nt | nt
COc1cccc(-c2nc(S(=O)(=O)c3ccc(C)cc3)c(N3CCCCCC3)o2)c1 | 4.6µM* | nt | 23µM* | nt | nt
Cc1ccc(Cl)cc1-c1cc(C(=O)NCc2cc(C(F)(F)F)cc(C(F)(F)F)c2)[nH]n1 | 21µM* | ? | ? | ? | ?
COc1ccc(Cc2c(-c3ccc(C#N)cc3)nc3c4ccccc4ccn23)c(C)c1 | ? | 0% | ? | 21 | 3%
Cc1ccc(NC2(c3ccccc3)C(=O)c3ccccc3C2=O)cc1F | -21% | nt | -2% | nt | nt
COc1ccc(F)cc1S(=O)(=O)Nc1ccc(C)cc1 | 23µM* | -25% | -3% | 9 | -10%
CC(C)CC(N)c1csc(Nc2ccc(C(=O)c3ccccc3)cc2)n1 (stereo unspecified) | 16µM* | -21% | ? | -59* | ?
COc1ccc2[nH]c3nc(SCC(=O)Nc4cccc(NC(C)=O)c4)nnc3c2c1 | 3% | -7% | -1% | -52* | -9%
COC(C(=O)Nc1ccnn1C1CCN(Cc2ccc(C)s2)CC1)c1ccccc1 (stereo unspecified) | -25% | -4% | -12% | -30 | 4%
Cc1ccc(N/N=C(\Cc2nc3ccccc3[nH]2)c2ccccc2)cc1 | 0.65µM* | 0.92µM* | 0.82µM* | 0 | 1.3µM*
COc1ccc2cc3c(N)c(C(=O)N4CCCC4)sc3nc2c1 | 21µM* | 0%[9.24 µM] | ? | -69* | 6%
COc1cccc(CN(C(=O)c2oc3ccccc3c2C)C2CCS(=O)(=O)C2)c1 (stereo unspecified) | 21µM* | nt | ? | nt | nt
COc1ccc2[nH]cc(CCNC(=O)COc3cc(C)cc4oc(=O)cc(C)c34)c2c1 | ? | -2% | ? | -14 | -2%
CCOC(=O)C(C)Oc1ccc(NC(=O)C(Cl)Cl)cc1 (stereo unspecified) | -2% | 10% | 21% | -10 | 7%
